These results are taken from PubChem BioAssay (Tox21).

“And” between values parts separate entries of the source, which are not always exact repeats. Identical values can stand only once. Records with an inconclusive call do not appear. A structure can be active in one record and inactive in another. The source made the active and inactive calls. Calls come from the whole dose curve.

The target of test [1] is Acetylcholinesterase (Homo sapiens) (UniProt P22303). Put plainly: Acetylcholinesterase (AChE) small molecule antagonists: colormetric cell-based qHTS assay (AID 1347395). Note: nearly all actives have a fitted effect of over 30% in size. Note: potency is the fitted concentration of half-maximal effect. In short, it runs like this:
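SH-SY5Y cells; cpd 30 min 37 C; + DTNB/acetylthiocholine, 90 min 37 C; colorimetric thiocholine read; qHTS.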

Test [2] shares this target. Kind of test: Acetylcholinesterase (AChE) small molecule antagonists: enzyme-based qHTS assay (AID 1347397). Note: nearly all actives have a fitted effect of over 55% in size. Note: potency is the fitted concentration of half-maximal effect. As to conditions: Potency: AChE enzyme activity inhibition; outcome: AChE enzyme activity inhibition. In short, it runs like this:
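Colorimetric DTNB readout of acetylthiocholine hydrolysis, 10 min at room temperature, after 30 min room-temperature exposure of 50 mU/mL recombinant human enzyme to compound; DMSO vehicle control.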
(Quantitative high-throughput screening tests each substance at several concentrations.)

The target is the same in test [3]. Put plainly: Acetylcholinesterase (AChE) small molecule antagonists: fluorescence cell-based qHTS assay (AID 1347398). Note: nearly all actives have a fitted effect of over 50% in size. Note: potency is the fitted concentration of half-maximal effect. As to conditions: Potency: AChE activity; outcome: AChE activity. In short, it runs like this: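 Cellular AChE activity read as thiocholine from acetylthiocholine hydrolysis, detected by Thiolite Green fluorescence at 490/520 nm after 40 min at room temperature. Compounds were pre-incubated 30 min at 37 C on adherent SH-SY5Y cells.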

For test [4] the target is unchanged. Put plainly: Acetylcholinesterase (AChE) small molecule antagonists: enzyme-based qHTS assay with human liver microsomes (AID 1347399). Note: nearly all actives have a fitted effect of over 60% in size. Conditions: Potency: qHTS inhibition; outcome: qHTS inhibition. In outline: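 Recombinant human AChE (50 mU/mL in the enzyme mix) and human liver microsomes (0.25 mg/mL final) were preincubated with compound and NADPH (0.25 mg/mL final) for 30 min at 37 C. Acetylthiocholine/DTNB was then added; thiocholine was read colorimetrically after 10 min at room temperature.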
% is set by controls: 0 for no effect and ±100 for the full control effect.

Sequence of Acetylcholinesterase (Homo sapiens) (P22303 whole entry, looked up): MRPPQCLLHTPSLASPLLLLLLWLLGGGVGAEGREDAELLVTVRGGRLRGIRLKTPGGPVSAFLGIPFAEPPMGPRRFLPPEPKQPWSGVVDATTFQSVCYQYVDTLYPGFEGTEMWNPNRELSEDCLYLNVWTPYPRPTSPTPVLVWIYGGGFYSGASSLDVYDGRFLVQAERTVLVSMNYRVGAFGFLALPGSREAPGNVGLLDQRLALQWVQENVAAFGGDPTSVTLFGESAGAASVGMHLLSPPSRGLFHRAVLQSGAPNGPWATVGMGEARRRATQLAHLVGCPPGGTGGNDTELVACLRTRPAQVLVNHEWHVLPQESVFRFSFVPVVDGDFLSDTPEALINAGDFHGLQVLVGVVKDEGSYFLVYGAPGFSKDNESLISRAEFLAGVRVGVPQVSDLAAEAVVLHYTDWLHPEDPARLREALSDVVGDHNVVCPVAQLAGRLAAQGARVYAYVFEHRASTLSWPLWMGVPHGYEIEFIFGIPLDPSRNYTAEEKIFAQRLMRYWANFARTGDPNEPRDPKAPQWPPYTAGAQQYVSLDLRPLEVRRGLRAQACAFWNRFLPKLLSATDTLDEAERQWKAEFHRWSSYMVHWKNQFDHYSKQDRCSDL

`CCCCCCCCC1CO1` (stereo unspecified): the Potency result in test [1], in test [2], in test [3] and in test [4] was “inactive” each time.
As to `CC1CCC(C(C)(C)S)C(=O)C1` (stereo unspecified), the Potency entry in test [1], in test [2], in test [3] and in test [4] was “inactive” in each case.
Turning to `CCCCCCC/C=C/C=O`, the Potency entry in test [1], in test [2], in test [3] and in test [4] was “inactive” each time.
With `Cc1cccc(C(=O)O)c1O`, the Potency result in test [1], in test [2], in test [3] and in test [4] was “inactive” throughout.
`CC1(C)O[C@@H]2C[C@H]3[C@@H]4CCC5=CC(=O)C=C[C@]5(C)[C@H]4[C@@H](O)C[C@]3(C)[C@]2(C(=O)CO)O1`: the Potency result in test [1], in test [2], in test [3] and in test [4] was “inactive” in each case.
For `CCCCCOC(C)=O`, the Potency in test [1] is 32.1 µM (active) and inactive. Also, the Potency entry in test [2], in test [3] and in test [4] was “inactive” each time.
`CC(=O)C1C(=O)C=C(C)OC1=O` (stereo unspecified): the Potency entry in test [1], in test [2], in test [3] and in test [4] was “inactive” each time.
In the case of `CC(C)(C)C1=CC(=O)C=C(C(C)(C)C)C1=O`, the Potency result in test [1], in test [2], in test [3] and in test [4] was “inactive” throughout.
As for `CC(=O)/C=C/c1ccco1`, the Potency result in test [1], in test [2], in test [3] and in test [4] was “inactive” throughout.
For `C[Si](C)=O`, the activity, negative = inhibition in test [1] was -2.31% [at 10.5 µM] (inactive). For the same molecule, the values for the activity change, negative = inhibition in test [2], in test [3] and in test [4] were -1.81% [at 10.5 µM] (inactive), 0.274% [at 10.5 µM] (inactive) and -0.0165% [at 10.5 µM] (inactive), respectively.
Turning to `Cc1cc(O)cc(C)c1Cl`, the Potency result in test [1], in test [2], in test [3] and in test [4] was “inactive” throughout.
As to `CC(=O)O[C@@H]1CC2C3CCc4cc(OC(=O)c5ccccc5)ccc4C3CCC2(C)[C@H]1OC(C)=O` (stereo partly specified), the Potency entry in test [1], in test [2], in test [3] and in test [4] was “inactive” each time.
Consider `COc1ccc(CCC(C)=O)cc1`, for which the Potency entry in test [1], in test [2], in test [3] and in test [4] was “inactive” throughout.
Take `CCCCNc1c(C(=O)OCC)c(C)nc2c1cnn2CC`: the Potency result in test [1], in test [2], in test [3] and in test [4] was “inactive” throughout.
Take `O=c1[nH]cnc2c1ncn2[C@H]1CC[C@@H](CO)O1`: the Potency entry in test [1], in test [2], in test [3] and in test [4] was “inactive” throughout.
As to `NCc1cccc(CN)c1`, the Potency result in test [1], in test [2], in test [3] and in test [4] was “inactive” each time.
For the molecule `CN1CCc2cccc3c2[C@H]1Cc1ccc(O)c(O)c1-3`, the Potency in test [1] is 64 µM (active); in test [2] it was 40.4 µM (active) and 21.1 µM (active); in test [3] it was 64 µM (active). Also, in test [4], the Potency result is “inactive”.
As to `N=C(N)N`, the Potency result in test [1], in test [2], in test [3] and in test [4] was “inactive” in each case.
`CC1=CC[C@@H]2C[C@H]1C2(C)C`: in test [1], the activity, negative = inhibition was 7.66% [at 23.6 µM] (inactive). Also, the activity change, negative = inhibition in test [2] was 0.56% [at 23.6 µM] (inactive); in test [3], 0.301% [at 23.8 µM] (inactive); in test [4], -3.81% [at 23.6 µM] (inactive).
Consider `Fc1ccc(Br)cc1`, for which the Potency result in test [1], in test [2], in test [3] and in test [4] was “inactive” in each case.
As for `CC(COCCO)OCCO` (stereo unspecified), the Potency result in test [1], in test [2], in test [3] and in test [4] was “inactive” in each case.
For the molecule `CC1=CC(=O)CC(C)(C)C1`, the Potency entry in test [1], in test [2], in test [3] and in test [4] was “inactive” throughout.
Regarding `COCCOCCOCCO`, the Potency entry in test [1], in test [2], in test [3] and in test [4] was “inactive” in each case.
As to `CCCCOC(=O)c1ccccc1`, the Potency entry in test [1], in test [2], in test [3] and in test [4] was “inactive” each time.
For the molecule `O=C1CCCCCCCCCCCCCCO1`, the Potency result in test [1], in test [2], in test [3] and in test [4] was “inactive” throughout.
On to `O=C1OC2(c3cc(Br)c(O)c(Br)c3Oc3c2cc(Br)c(O)c3Br)c2c(Cl)c(Cl)c(Cl)c(Cl)c21`, for which the Potency entry in test [1], in test [2], in test [3] and in test [4] was “inactive” throughout.
For the molecule `OCC(O)CN1CCN(c2ccccc2)CC1` (stereo unspecified), the Potency result in test [1], in test [2], in test [3] and in test [4] was “inactive” in each case.
In the case of `NCCN`, the call in test [1], in test [2], in test [3] and in test [4] was inactive.
Regarding `Cc1ccc(C)c(OCCCC(C)(C)C(=O)O)c1`, the Potency entry in test [1], in test [2], in test [3] and in test [4] was “inactive” throughout.
With `Oc1ccccc1F`, the Potency entry in test [1], in test [2], in test [3] and in test [4] was “inactive” each time.
For the molecule `C/C(=N\O)[C@@H](C)NCC(C)(C)CN[C@H](C)/C(C)=N/O`, the Potency entry in test [1], in test [2], in test [3] and in test [4] was “inactive” each time.
For `O=C(Oc1ccccc1)c1ccccc1O`, the Potency entry in test [1], in test [2], in test [3] and in test [4] was “inactive” each time.
Turning to `CCC(=O)O`, the Potency entry in test [1], in test [2], in test [3] and in test [4] was “inactive” in each case.
Turning to `CCOC(=O)C1=C[C@]2(CC)CCCN3CCc4c(n1c1ccccc41)[C@@H]32`, the Potency result in test [1], in test [2], in test [3] and in test [4] was “inactive” each time.
`C=CCOC(=O)C(=C)C`: the Potency result in test [1], in test [2], in test [3] and in test [4] was “inactive” in each case.
Take `COC(=O)c1ccccc1`: the Potency result in test [1], in test [2], in test [3] and in test [4] was “inactive” each time.
`Cc1ccc(N(C)C)cc1`: the Potency result in test [1], in test [2], in test [3] and in test [4] was “inactive” throughout.
On to `Nc1ccc2cc(S(=O)(=O)O)cc(O)c2c1`, for which the Potency entry in test [1], in test [2], in test [3] and in test [4] was “inactive” each time.
Turning to `Oc1ccccc1O`, the Potency result in test [1], in test [2], in test [3] and in test [4] was “inactive” throughout.
